MEKK3 PB1 HTS: raises or lowers MEK5 binding to the human MEKK3 PB1 domain | 1.4% of 290,000 active | bead-based flow cytometry, Alexa488-MEK5 binding to MEKK3; actives lie on both sides; 0 = blocked by unlabeled MEK5, 100 = vehicle | AID 1529 | binding response (% of control), % at 10 µM | Q99759;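 active = binding response more than 3 SD above or below the average of its plate-row segment, actives on both sides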;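 note: Alexa488 bead fluorescence after subtracting the streptavidin-only scavenger bead signal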
Target sequence (Q99759 whole entry, looked up, the tested form may be a part): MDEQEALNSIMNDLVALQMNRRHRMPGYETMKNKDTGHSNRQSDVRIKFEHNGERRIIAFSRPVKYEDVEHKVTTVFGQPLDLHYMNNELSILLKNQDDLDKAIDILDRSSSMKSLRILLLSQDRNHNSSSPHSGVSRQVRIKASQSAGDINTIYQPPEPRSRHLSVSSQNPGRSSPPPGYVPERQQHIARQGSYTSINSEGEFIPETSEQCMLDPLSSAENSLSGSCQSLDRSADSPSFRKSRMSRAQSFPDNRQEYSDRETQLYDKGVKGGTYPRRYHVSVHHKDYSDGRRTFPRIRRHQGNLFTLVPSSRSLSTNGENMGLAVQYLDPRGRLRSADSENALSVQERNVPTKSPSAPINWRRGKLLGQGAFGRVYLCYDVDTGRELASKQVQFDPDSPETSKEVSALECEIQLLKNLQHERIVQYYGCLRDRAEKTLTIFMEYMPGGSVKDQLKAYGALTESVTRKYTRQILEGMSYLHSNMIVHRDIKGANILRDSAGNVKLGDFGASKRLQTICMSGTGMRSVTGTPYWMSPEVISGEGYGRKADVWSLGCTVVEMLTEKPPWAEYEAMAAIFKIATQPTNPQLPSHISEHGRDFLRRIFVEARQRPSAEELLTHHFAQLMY
MEKK2 mut-MEK5: signal of MEK5 binding to mutant human MEKK2 PB1 domain; bead flow cytometry, Alexa488-MEK5 binding to MEKK2 mutant; percent response, % at 10 µM; 0.35% of 290,000 active; in the data active = percent response above about 24%, passing the limit was not always enough
Mot1-301 SUMO: inhibitors of SUMOylation pathway: yeast Mot1-301 growth rescue; S. cerevisiae Mot1-301 growth rescue, ATP luminescence, 38.5C; percent above DMSO median, 100 means doubled; growth rescue, % at 18.8 µM; 1% of 320,000 active; AID 2716;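 active = every valid replicate shows activation above 250% relative to neutral control wells; inactive = the rest, any valid replicate at or below 250%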;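 note: OY570 slx delta 5 strain wells were the positive control but not used for scaling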
CHT allo act: allosterically activates the human high affinity choline transporter; Q9GZV3; CHT-expressing cells, membrane potential dye, choline EC20; hits give high values; LV-AA mutant CHT in HEK293 cells; B-score at 10 µM; 0.49% of 310,000 active;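 active = initial fluorescence not abnormally high and integrated response B-score, plate-corrected, over 3 SD above library mean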
CHT inh: human CHT choline transport inhibition | Q9GZV3 | CHT-expressing cells, membrane potential dye, choline response; hits give low values | B-score at 10 µM | 0.86% of 310,000 active | AID 488975;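 active = B-score over 3 SD under the library average, and starting fluorescence ratio not unusually high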;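 note: choline stimulus applied at its EC90 after an EC20 pre-addition; B-score computed on integrated fluorescence ratio after choline addition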
MEKK2 WT-MEK5: raises or lowers MEK5 binding to wildtype human MEKK2 PB1 domain | Q9Y2U5 | bead flow cytometry, Alexa488-MEK5 binding to MEKK2 WT; actives lie on both sides | binding response (% of control), % at 10 µM | 1.1% of 290,000 active | AID 1531; in the data active = binding response below about 67% or above about 130%
CHT inh conf: human CHT inhibition, confirmatory screen. shares compounds with CHT inh. CHT-expressing cells, choline membrane potential dye; LV-to-AA substituted CHT, HEK293 cells. CHT activity remaining % of control (hits give low values), % at 10 µM. 70% of 2,400 active. AID 493221;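 active = choline transporter activity left, mean of duplicates at 10 µM, below buffer-only control mean minus 3 SD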;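 note: depolarization triggered by choline at its EC90 following an EC20 pre-addition; 0% = hemicholinium-3 full block and 100% = buffer-only control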
HEK293 MPD ctr: CHT inhibitor counter-screen hit in parental HEK293 cells; membrane potential ratio readout (active if shifted either direction beyond buffer ±3SD; no single direction) at 10 µM; shares compounds with CHT inh; membrane potential dye, choline response; active = decrease or increase beyond buffer ±3SD; AID 493222; 4% of 2,400 active;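 note: parental cells lack the transporter so any hit is non-specific; ratio is peak minus trough fluorescence over baseline after EC90 choline challenge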
The depositor's hits bear a star; i = inactive; . = not tested or not shown. An excerpt weighted towards active compounds, which were near 4.1% of everything screened.

SMILES | MEKK3 PB1 HTS | MEKK2 mut-MEK5 | Mot1-301 SUMO | CHT allo act | CHT inh | MEKK2 WT-MEK5 | CHT inh conf | HEK293 MPD ctr
S=c1nc(-c2ccco2)[nH][nH]1 | 89.0 | -2.0 | -22.2 | i | -5.37* | 96.0 | 47.8%* | i
NC(=O)NC(=O)COC(=O)CC12CC3CC(CC(C3)C1)C2 | 103.0 | -2.0 | . | i | i | 100.0 | . | .
Cc1c(CCC(=O)O)c(=O)oc2c(C)c(OCc3cc4c(cc3Cl)OCO4)ccc12 | 96.0 | -5.0 | -9.0 | i | i | 92.0 | . | .
N=c1c(C(=O)NC2CCCCC2)cc2c(=O)n3ccccc3nc2n1Cc1ccccc1 | 101.0 | 2.0 | 7.9 | i | i | 98.0 | . | .
Cc1ccc(S(=O)(=O)N2[C@@H](c3ccc(Cl)cc3)C(C(=O)O)=CC[C@H]2c2ccc(Cl)c(Cl)c2)cc1 | . | . | -19.9 | i | -6.17* | . | 64.8%* | i
O=C(CCS(=O)(=O)c1ccc(Cl)cc1)NC1CCCC1 | . | . | 7.3 | . | . | . | . | .
CCCn1c2ccccc2c2cnn(CC(=O)NCCN(C)C)c(=O)c21 | 99.0 | 9.0 | -13.8 | i | -8.01* | 108.0 | 18.5%* | i
O=c1c(S(=O)(=O)c2ccc(Cl)cc2)cn(Cc2cccc(F)c2)c2ccc(F)cc12 | 120.0 | 0.0 | 101.4 | i | i | 100.0 | . | .
COc1ccc(-c2c(NC(=O)c3ccco3)oc3c(C)cccc3c2=O)cc1 | 97.0 | -5.0 | -3.9 | i | i | 91.0 | . | .
Cc1cc(Nc2ccccc2)n(-c2ccccc2)n1 | 102.0 | 4.0 | 79.0 | i | i | 101.0 | . | .
CC(=O)/C(C#N)=C1\NC(=O)C(Cc2ccc(C)c(Cl)c2)S1 (configuration not stated) | 102.0 | -3.0 | -0.8 | i | -7.04* | 102.0 | i | i
CCCn1c2ccccc2c2cnn(CC(=O)NCCN(CC)CC)c(=O)c21 | 94.0 | -2.0 | -13.9 | i | -9.14* | 102.0 | -3.9%* | i
O=C(NC1CC1)C1=C[C@H](c2csc3ccccc23)C[C@H](OCc2ccc(CO)cc2)O1 | 97.0 | -6.0 | -4.7 | i | -5.18* | 90.0 | 55.6%* | i
Cc1cc2n(n1)C(c1ccc3c(c1)OCO3)Nc1c(C)cccc1-2 (configuration not stated) | 100.0 | -2.0 | -3.9 | i | -5.08* | 101.0 | i | i
O=C(Nc1ccc(S(=O)(=O)NC2=NCCCCC2)cc1)c1ccc(Cl)cc1Cl | . | . | 2.8 | i | -12.3* | . | -7.3%* | i
CC1(c2ccc(Cl)cc2Cl)OCC(Cn2ccnc2)O1 (configuration not stated) | 103.0 | 18.0 | -3.5 | i | i | 107.0 | . | .
CC(=O)N(C)c1nnc(-c2cnccn2)s1 | . | . | -16.0 | i | i | . | . | .
CCN(CC)CCN1CCn2c3c(c4cc(C)ccc42)CCCC31 (configuration not stated) | 108.0 | 1.0 | -6.8 | i | i | 111.0 | . | .
CC(=O)c1ccc(N2CCN(C(=O)c3ccc(NC4=NC5CS(=O)(=O)CC5S4)cc3)CC2)cc1 (configuration not stated) | 97.0 | -8.0 | 4.1 | i | i | 96.0 | . | .
CN1CCN(S(=O)(=O)c2cccc(C(=O)NC3CCCc4ccccc43)c2)CC1 (configuration not stated) | . | . | -2.6 | i | -5.59* | . | 50.6%* | i
CNc1ccc(Br)cc(C(=O)/C=C/c2ccc(OC)cc2)c1=O | 95.0 | -3.0 | 0.3 | i | i | 80.0 | . | .
Cc1nc(SCC(N)=O)[nH]c(=O)c1Cc1ccc(OC(C)C)cc1 | 106.0 | 11.0 | -8.1 | i | -6.1* | 112.0 | i | i
CC1CCC(NC(=O)c2cccc(S(=O)(=O)NCc3ccccc3)c2)CC1 (configuration not stated) | . | . | 9.4 | i | -14.8* | . | 35.8%* | i
COc1ccccc1Nc1ncnc2ccc(C)cc12 | 107.0 | 5.0 | -7.7 | i | -5.37* | 106.0 | 60.6%* | i
COC(=O)c1ccc(NS(=O)(=O)NC(=O)c2cn(C)c3ccccc23)cc1 | 101.0 | 9.0 | 14.2 | i | i | 105.0 | . | .

From PubChem
